Results as given in publication PMC7819943, “Rice protein-binding microarrays: a tool to detect cis-acting elements near promoter regions in rice”.
In all, about 68,000 sequences were measured (“fluorescence intensity (a.u.)”: median about 9,100, highest 2% from about 16,000 on). Many of the other results were omitted from the sample, so the highest values are more common in it than they were.

biological target: OsWRKY34 (Oryza sativa, UniProt Q0JBA9 1-250); assay: protein-binding microarray (RPBM); PBS, 2% BSA, 51.3 ng/ul salmon testes DNA, 50 uM zinc acetate, 200 nM TF, 25 C, 1 h; high values mean tight binding; conditions: protein: recombinant; tags: N-terminal polyhistidine and DsRed monomer fusion (pET32a); label: CyDye5-dUTP incorporated in the synthesized complementary strand; 3' TTTTT single-stranded linker to array surface; dsDNA, one strand shown
Procedure, shortened: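 A custom Agilent array was converted to double-stranded form by primer extension with Cy5-dUTP and blocked with 2% BSA. Protein at 200 nM in PBS with 2% BSA, salmon testes DNA and 50 µM zinc acetate was applied for 1 h at 25 °C, followed by washing. The proteins were polyhistidine–DsRed N-terminal fusions of transcription factors, expressed in E. coli BL21-CodonPlus and Ni–NTA-purified. The binding signal is per-feature fluorescence intensity (arbitrary units) from an Axon 4000B scanner.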

OsWRKY34, sequence (Q0JBA9 entry or part of it): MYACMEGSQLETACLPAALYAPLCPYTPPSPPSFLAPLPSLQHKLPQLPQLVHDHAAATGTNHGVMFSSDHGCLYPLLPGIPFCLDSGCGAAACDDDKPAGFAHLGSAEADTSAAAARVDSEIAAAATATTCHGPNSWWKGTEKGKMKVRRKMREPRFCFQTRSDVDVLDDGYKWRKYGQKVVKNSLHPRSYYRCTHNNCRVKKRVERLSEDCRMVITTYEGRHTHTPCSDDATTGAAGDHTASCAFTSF

Sequence | binding signal
GGTTGTAGGTGGAGGAGGAGGAGGGGCGGTTCCGGAGTTTCGGAGTCACCTAGTGCAG | 22600 fluorescence intensity (a.u.)
ATAAATTATTAGTACTATTCCATATACTACATTTTCTTCTCGGAGTCACCTAGTGCAG | 8440 fluorescence intensity (a.u.)
GGGTTGGGTGGGTGCTGTAATATGGGGAGATACTGACTACCGGAGTCACCTAGTGCAG | 19200 fluorescence intensity (a.u.)
ATATTTGATGCCGTTGACTTTTTAAAATATATTTGATCATCGGAGTCACCTAGTGCAG | 16400 fluorescence intensity (a.u.)
ATGTTTTTCTTTTCTTTCTTCTTTTTTTTGTTTTTGACCTCGGAGTCACCTAGTGCAG | 11900 fluorescence intensity (a.u.)
TTCTGTTTGGGTTTTGATTTGTTTCGGTTTGGCTGTTCTTCGGAGTCACCTAGTGCAG | 10600 fluorescence intensity (a.u.)
GGCGGCGGCGGCGGCGGCGGGGAGGAGGTGAAGGTGGAGGCGGAGTCACCTAGTGCAG | 14100 fluorescence intensity (a.u.)
TCCATTTCCTTGTTTGGTTGGGTGGATGAGAATGGATTGACGGAGTCACCTAGTGCAG | 9010 fluorescence intensity (a.u.)
CTTAATCGGTATGGGGAGAGTGTTCTTATTGTTTCATTTACGGAGTCACCTAGTGCAG | 16800 fluorescence intensity (a.u.)
GGTCTATGTCTCTCTGATTATTTCTTTTACTAATTGTTTGCGGAGTCACCTAGTGCAG | 9060 fluorescence intensity (a.u.)
CAAAGTTGTGTGTTGTGAAGTGTGAAGGAGAGCTCTATTTCGGAGTCACCTAGTGCAG | 8610 fluorescence intensity (a.u.)
ACTGCCCTTATCATTTCCGATTCCGTTTCCGAGAAAATATCGGAGTCACCTAGTGCAG | 9240 fluorescence intensity (a.u.)
GATCGTGGAATTAATTCCACCTTAGTTGTTATGGGCGGGTCGGAGTCACCTAGTGCAG | 11400 fluorescence intensity (a.u.)
TTCTCCATTTTTTCATGGTTGACTCTAATCTTCATGACTACGGAGTCACCTAGTGCAG | 8280 fluorescence intensity (a.u.)
TCCCACCCGTTTTTATTTTTCTCGGTGGTTAACTTATCTTCGGAGTCACCTAGTGCAG | 8170 fluorescence intensity (a.u.)
TCCTCGCGACCTTAATTTACTCCTCCAATGGCCGCCGCTGCGGAGTCACCTAGTGCAG | 8600 fluorescence intensity (a.u.)
TGGGTGGGTGCGGCGTGGAGTGACGTGGCGGCGGGTGTGGCGGAGTCACCTAGTGCAG | 8590 fluorescence intensity (a.u.)
TGCAGTGGCTCCGTCGCTCAGTGAACATCCAGTCCCATTTCGGAGTCACCTAGTGCAG | 9900 fluorescence intensity (a.u.)
GCCATGAAACCTCCTTTGCTCACTGCTTTGGAACCATACTCGGAGTCACCTAGTGCAG | 9020 fluorescence intensity (a.u.)
ATTTTATCACCCTGCTTAGAGTTTCGCCCGGAGCCATGAACGGAGTCACCTAGTGCAG | 10700 fluorescence intensity (a.u.)
TAGCTCACATCGTTTTACGTATCTTCCCAATCTCCTGATCCGGAGTCACCTAGTGCAG | 8950 fluorescence intensity (a.u.)
GGTAGGGCTGCCGCCGGTGGGTAGGGGTGGTGGATTTTTTCGGAGTCACCTAGTGCAG | 14400 fluorescence intensity (a.u.)
AGTTTTTTTTTCAGCTTTTTGGTTTCTTTTGCTGTTGTTTCGGAGTCACCTAGTGCAG | 10300 fluorescence intensity (a.u.)

Sequence | binding signal
GCTACTACTGCTGCTGCTGCTACTTATCCACCGCTTTTTTCGGAGTCACCTAGTGCAG | 13600 fluorescence intensity (a.u.)
AATGTTTGATACCGTTGACTTTTTAGTACGTGTTTGATCACGGAGTCACCTAGTGCAG | 32600 fluorescence intensity (a.u.)
CGGTGAGGGGTGGACTGGGAGTGCGTGGGTGGGTGTGATGCGGAGTCACCTAGTGCAG | 13400 fluorescence intensity (a.u.)
TTTTTATTCCACCGCTTTGTCGTTCTCGCAATCTCGCTGTCGGAGTCACCTAGTGCAG | 17700 fluorescence intensity (a.u.)
TTTATTTCCTAGATTAATTCTGATATGTTTCTATGTTTTACGGAGTCACCTAGTGCAG | 9260 fluorescence intensity (a.u.)
TCCTCCTTTCTCGCTCTCGCTCTGTCCGATCGGAGCCATGCGGAGTCACCTAGTGCAG | 8490 fluorescence intensity (a.u.)
ATGGCATTGAGCATTACAGTTGAATTTGTGTAGTTTTTAGCGGAGTCACCTAGTGCAG | 8390 fluorescence intensity (a.u.)
GGTTGTCGTCGTCGTCGTGGCCTACGCCTTCGCTGCTGCTCGGAGTCACCTAGTGCAG | 10600 fluorescence intensity (a.u.)
TAAAACTAGTCATCCCTTCATTTTATATTATAAGTTGTTTCGGAGTCACCTAGTGCAG | 8290 fluorescence intensity (a.u.)
TGTGGAGTTTGAGGATTGCACAATAATCTCAGGGGCGGGCCGGAGTCACCTAGTGCAG | 8590 fluorescence intensity (a.u.)
CGGATGGTCAAACGTTGGTCAAAAAGTCAACGGCGTCATACGGAGTCACCTAGTGCAG | 19600 fluorescence intensity (a.u.)
TCTTTTTTCCATCCATCTTTTTTTCGCCGTTCTTTCCGGTCGGAGTCACCTAGTGCAG | 8220 fluorescence intensity (a.u.)
AATATATGACGCCGTTAACTTTTCGAACAACATTTGACTACGGAGTCACCTAGTGCAG | 9760 fluorescence intensity (a.u.)
ATGGTTTTTCAGGGTTGGATTTATGTGTGGTCAGTTTAAACGGAGTCACCTAGTGCAG | 12000 fluorescence intensity (a.u.)
AAATATTTGACGCCGTTGACTTTTTTAAATATGTTTAACCCGGAGTCACCTAGTGCAG | 27200 fluorescence intensity (a.u.)
GAGACGTTGTATATCTGGTTTTGTGGTTTGGGGATGTTTTCGGAGTCACCTAGTGCAG | 20100 fluorescence intensity (a.u.)
TGCAGATTTGGTTTTTCTTTTTTTTCGCACGTTCTCTTTCCGGAGTCACCTAGTGCAG | 15700 fluorescence intensity (a.u.)
TCTCTTTCTCTCTCTCCTCTTCTTCCTTGGCGAGTTGTGCCGGAGTCACCTAGTGCAG | 8080 fluorescence intensity (a.u.)
TTCCTAGTACTATCTGCGTTGCGTTGACTGACATGTGGGCCGGAGTCACCTAGTGCAG | 17000 fluorescence intensity (a.u.)
GGTTGTAATCTATAGGGGTCCTTGTATAGAAATATCGTTTCGGAGTCACCTAGTGCAG | 8880 fluorescence intensity (a.u.)
CGACTCCGACCTCTGCTCTCTTCCTTTTACACCCCATATCCGGAGTCACCTAGTGCAG | 11100 fluorescence intensity (a.u.)
CAATCCGGACCATATAAGTGTTTTCCTTTTTTAATTCTTTCGGAGTCACCTAGTGCAG | 11300 fluorescence intensity (a.u.)
